# Experimental data taken from PubChem BioAssay.
# Active and inactive are the calls of the source. Unless noted, the rule behind the calls is not given here.
# Experiments:
# [1] = A549 cell viability effects, profiling panel, calcein-AM fluorescence, 48 h, basal (AID 1162); conditions: higher = more signal; note: test concentration not given here
# [2] = adipocyte viability effects, profiling panel, cell-based, 3T3-L1 adipocytes, calcein-AM fluorescence, 48 h, basal (AID 1163); conditions: 3T3-L1 adipocytes viability, higher = more signal; note: test concentration not given here
# [3] = HepG2 cell viability effects, profiling panel, calcein-AM fluorescence, 48 h, basal (AID 1164); conditions: higher = more signal; note: test concentration not given here
# [4] = MM1S cell viability effects, profiling panel, calcein-AM fluorescence, 48 h, basal (AID 1165); conditions: higher = more signal;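 note: viability of MM1S multiple myeloma cells under basal unstimulated conditions; test concentration not given here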
# [5] = basal RPMI8226 viability, no added stimulus, profiling panel, cell-based, calcein-AM fluorescence, 48 h, PK04 Diversity Set (AID 1166); conditions: RPMI8226 myeloma viability, higher = more signal;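 note: cells grown under basal conditions without added stimulus; test concentration not given here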
# [6] = basal HepG2 mitochondrial membrane potential changes, profiling panel, cell-based, JC-1 fluorescence, 24 h, 100 nL compound (AID 1167); conditions: higher = more signal; note: test concentration not given here
# [7] = basal 3T3-L1 adipocyte mitochondrial potential changes, profiling panel, cell-based, JC-1 fluorescence, 3T3-L1 adipocytes, 24 h, 100 nL compound (AID 1168); conditions: JC-1 mitochondrial fluorescence, higher = more signal, called active from +8 up or from −8 down; note: test concentration not given here
# [8] = basal RPMI8226 mitochondrial membrane potential changes, profiling panel, cell-based, JC-1 fluorescence, 24 h, 100 nL compound (AID 1169); conditions: RPMI8226 myeloma, JC-1 mitochondrial potential fluorescence, higher = more signal; note: test concentration not given here
# [9] = basal MM1S mitochondrial membrane potential changes, profiling panel, cell-based, JC-1 fluorescence, 24 h, 100 nL compound (AID 1170); conditions: higher = more signal; note: test concentration not given here
# [10] = A549 lung cancer cell viability effects, profiling panel, resazurin fluorescence, 24 h, PK04 Diversity Set (AID 1171); conditions: higher = more signal, called active from +8 up or from −8 down; note: test concentration not given here
# [11] = HepG2 liver cancer cell viability effects, profiling panel, resazurin fluorescence, 24 h, PK04 Diversity Set (AID 1172); conditions: higher = more signal; note: test concentration not given here
# [12] = basal S. cerevisiae growth modulation, no modifier, primary screen, OD600, strain BY4716, 24 h, basal condition (AID 1173); conditions: OD600, 24 h, higher = more signal, called active from +8 up or from −8 down
# [13] = MM1S myeloma cell viability, profiling panel, resazurin fluorescence, basal, 24 h, PK04 Diversity Set (AID 1174); conditions: higher = more signal, called active from +8 up or from −8 down;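 note: MM1S multiple myeloma cell line; test concentration not given here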
# [14] = biological target: Dihydroorotate dehydrogenase (quinone), mitochondrial (Plasmodium falciparum (isolate 3D7)) (UniProt Q08210); assay: PfDHODH enzyme inhibitors, primary screen, biochemical, C-terminal His tag, absorbance 600 nm (AID 1175); conditions: DCIP absorbance 600 nm, higher = more signal, called active from +8 up or from −8 down;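 note: recombinant parasite enzyme with a five histidine tag at its C terminus; test concentration not given here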
# Sequence of Dihydroorotate dehydrogenase (quinone), mitochondrial (Plasmodium falciparum (isolate 3D7)) (Q08210 whole entry, looked up): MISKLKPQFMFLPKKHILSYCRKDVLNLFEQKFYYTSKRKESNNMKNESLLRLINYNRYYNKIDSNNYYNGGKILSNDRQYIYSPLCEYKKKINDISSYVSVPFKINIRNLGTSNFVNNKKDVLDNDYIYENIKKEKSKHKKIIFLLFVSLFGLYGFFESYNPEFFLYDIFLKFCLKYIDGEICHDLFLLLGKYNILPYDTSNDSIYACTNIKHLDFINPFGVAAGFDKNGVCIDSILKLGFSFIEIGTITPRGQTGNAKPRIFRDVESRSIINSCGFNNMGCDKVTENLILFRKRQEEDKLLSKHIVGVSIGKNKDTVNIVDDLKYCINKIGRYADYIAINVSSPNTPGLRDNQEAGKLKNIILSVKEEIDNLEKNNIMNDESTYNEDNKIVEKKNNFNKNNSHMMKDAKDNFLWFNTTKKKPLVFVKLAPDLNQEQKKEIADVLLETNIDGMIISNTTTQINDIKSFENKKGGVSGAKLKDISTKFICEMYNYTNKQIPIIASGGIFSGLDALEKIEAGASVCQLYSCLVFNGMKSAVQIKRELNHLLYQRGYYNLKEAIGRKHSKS
# [15] = P. aeruginosa biofilm formation inhibitors, primary screen, strain PAO1, LB-PBS medium, absorbance 600 nm (AID 1176); note: test concentration not given here; conditions: P. aeruginosa PAO1 growth/biofilm, A600, 12 h; higher = more signal
# [16] = S. cerevisiae RM11-1a growth modifiers, primary screen, strain RM11-1a, OD600, basal, 24 h (AID 1177); conditions: OD600, 24 h, higher = more signal, called active from +8 up or from −8 down;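 note: cultures grown under basal conditions with no added stressor; test concentration not given here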
# [17] = E. coli acrAB mutant growth effects, primary screen, E. coli filamentation inducers, strain DRC39, OD650, 24 h (AID 1178); conditions: higher = more signal, called active from +8 up or from −8 down;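 note: growth measured as culture turbidity by optical density at 650 nm; test concentration not given here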
# [18] = E. coli acrAB mutant growth effects, primary screen, E. coli filamentation inducers, strain DRC39, OD650, 48 h (AID 1179);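 note: screen aims at cell division blockers that make cells filament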; conditions: E. coli DRC39 delta-acrAB growth, higher = more signal, called active from +8 up or from −8 down
# [19] = RPMI8226 myeloma cell viability, profiling panel, resazurin fluorescence, basal, 24 h, PK04 Diversity Set (AID 1180); conditions: higher = more signal;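 note: RPMI8826 multiple myeloma cell line at 5000 cells per well; test concentration not given here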
# [20] = biological target: E3 ubiquitin-protein ligase XIAP (Homo sapiens) (UniProt P98170); assay: XIAP binders, primary screen, biophysical, small-molecule microarray, fluorescence 635 nm (AID 1181); conditions: small-molecule microarray binding, higher = more signal;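 note: score merges 667 nm emission and signal to noise over triplicate slides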
# Sequence of E3 ubiquitin-protein ligase XIAP (Homo sapiens) (P98170 whole entry, looked up): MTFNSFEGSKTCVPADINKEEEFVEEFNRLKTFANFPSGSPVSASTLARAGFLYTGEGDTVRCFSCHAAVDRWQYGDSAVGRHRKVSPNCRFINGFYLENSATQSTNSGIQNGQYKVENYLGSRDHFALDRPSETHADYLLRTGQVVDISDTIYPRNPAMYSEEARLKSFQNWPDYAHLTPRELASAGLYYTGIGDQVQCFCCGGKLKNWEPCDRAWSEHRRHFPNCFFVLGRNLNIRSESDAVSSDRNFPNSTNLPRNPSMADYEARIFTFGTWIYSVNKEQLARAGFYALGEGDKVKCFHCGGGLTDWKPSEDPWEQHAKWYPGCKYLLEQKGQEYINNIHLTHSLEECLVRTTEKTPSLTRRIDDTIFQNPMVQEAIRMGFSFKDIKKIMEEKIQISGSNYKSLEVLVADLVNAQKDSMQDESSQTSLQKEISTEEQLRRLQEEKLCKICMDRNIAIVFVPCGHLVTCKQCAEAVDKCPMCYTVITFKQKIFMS
Structure (SMILES),z-score [1],z-score [2],z-score [3],z-score [4],z-score [5],z-score [6],z-score [7],z-score [8],z-score [9],z-score [10],z-score [11],z-score [12],z-score [13],composite z-score [14],z-score [15],z-score [16],z-score [17],z-score [18],z-score [19],composite z-score [20]
COc1ccc([Si](C)(C)[C@@H]2[C@@H](CCn3cc([C@H](O)c4ccccc4)nn3)O[C@]3(C(=O)N(C)c4ccccc43)[C@H]2C)cc1,-0.536,1.27,-1.01,-2.69,-3.85,0.988,-0.42 (inactive),-0.866,-0.252,-1.89 (inactive),-1.46,-0.397 (inactive),-2.34 (inactive),0.283 (inactive),0.119 (inactive),1.04 (inactive),-0.834 (inactive),-1.33 (inactive),-1.81,-0.0272
CC(C)C(CO)N1C(=O)[C@@H]2[C@H]3C(=O)OCC=C[C@H]3OC23C=CCN(c2ccc4ccccc4c2)C(=O)[C@@H]13 (stereo not given in full),-0.339,0.126,0.21,0.88,-1.02,-0.124,0.106 (inactive),-0.651,1.1,0.156 (inactive),-0.128,0.485 (inactive),0.112 (inactive),0.958 (inactive),-0.497 (inactive),1.24 (inactive),0.483 (inactive),0.347 (inactive),0.133,-0.0476
COc1ccc([Si](C)(C)[C@@H]2[C@@H](CCO)O[C@]3(C(=O)N(Cc4cccc(N5CCCCC5=O)c4)c4ccccc43)[C@H]2C)cc1,-0.86,0.161,-1.7,-2.75,-1.65,-1.94,0.128 (inactive),-1.02,-1.43,-0.55 (inactive),-0.994,0.697 (inactive),-1.93 (inactive),-1.75 (inactive),0.225 (inactive),5.19 (inactive),0.318 (inactive),0.244 (inactive),-0.439,0.0623
CN1C(=O)C2C=CC(C(O)C(C)(C)C)N(Nc3ccccc3)C2C1=O (stereo not given),-0.398,-1.31,0.19,0.235,-1.08,-1.16,-0.398 (inactive),-0.476,-0.178,-0.463 (inactive),-0.376,0.66 (inactive),-0.281 (inactive),-0.702 (inactive),0.695 (inactive),0.0609 (inactive),-0.568 (inactive),0.108 (inactive),-0.444,0.621
CC(C)C(=C=CC[C@H](O)c1ccccc1OCCO)CCO,-0.417,-1.06,-0.07,-0.256,-1.56,-0.926,-0.318 (inactive),-0.424,-0.305,-0.245 (inactive),-0.457,-1.39 (inactive),-0.0976 (inactive),-0.757 (inactive),1.17 (inactive),0.0589 (inactive),-0.235 (inactive),-0.153 (inactive),0.217,-0.23
